Among the test systems are SR leukemia; RPMI-8226 leukemia; OVCAR-8 ovarian; OVCAR-5 ovarian; OVCAR-4 ovarian; SK-OV-3 ovarian; IGROV1 ovarian; OVCAR-3 ovarian; HS 578T breast; NCI/ADR-RES ovarian; T-47D breast; BT-549 breast; MDA-MB-435 melanoma; SW-620 colon; MCF7 breast; HCT-116 colon; HCC-2998 colon; KM12 colon.
What all share (test): NCI-60 one-dose screen, 48 h (100 = growth as untreated, 0 = no growth, -100 = all killed)
Common to all, as to conditions: 10 µM unless noted

Compounds without any hit were thinned out: in the full panel of roughly 83,000, 20% have a hit.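 Compound tested at a single concentration for 48 hours in 96-well plates; a percent growth value below 10 was scored as active.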 Unmarked numbers belong to inactive results. The source made the active and inactive calls.

Consider `Cc1cccc(C)c1N=c1oc2ccc(Cl)cc2nc1-c1ccccc1O`, for which the growth is 51.9% in the experiment on SR leukemia; 82.9% in the experiment on RPMI-8226 leukemia; 91.4% in the experiment with OVCAR-8 ovarian; 81.3% in the experiment on OVCAR-5 ovarian; 78.4% with OVCAR-4 ovarian; 92.8% in the experiment with SK-OV-3 ovarian. In addition, the growth is 88.3% in the experiment with IGROV1 ovarian; 102% in the experiment with OVCAR-3 ovarian; 84.3% in the experiment with HS 578T breast; 86.4% in the experiment with NCI/ADR-RES ovarian; 37.8% in the experiment with T-47D breast; 107% with BT-549 breast. Moreover, the growth in the experiment with MDA-MB-435 melanoma is 99.3%; in the experiment with SW-620 colon it was 91%; in the experiment with MCF7 breast, 67.9%; in the experiment with HCT-116 colon, 76.6%; in the experiment on HCC-2998 colon, 93.8%; in the experiment on KM12 colon it was 98.9%.

Consider `C=C1C(=O)O[C@H]2[C@H]1CC/C(COC(=O)NCc1c[nH]c3ccc(F)cc13)=C\CC[C@@]1(C)O[C@@H]21`, for which the growth is 13% with SR leukemia; -24.4% (active) in the experiment with RPMI-8226 leukemia; 0.654% (active) in the experiment on OVCAR-8 ovarian; -30.6% (active) in the experiment with OVCAR-5 ovarian; 11.9% with OVCAR-4 ovarian; 93.7% with SK-OV-3 ovarian. Further, the growth in the experiment with IGROV1 ovarian was -46.7% (active); with OVCAR-3 ovarian, -75.6% (active); with HS 578T breast, 50%; in the experiment on NCI/ADR-RES ovarian, 59.7%; with T-47D breast, -58.3% (active); in the experiment with BT-549 breast it was -51.6% (active). For the same compound, the growth in the experiment with MDA-MB-435 melanoma is -63.5% (active); with SW-620 colon, -72.4% (active); with MCF7 breast, 22.4%; in the experiment on HCT-116 colon it was -86.7% (active); with HCC-2998 colon it was 68.3%; in the experiment on KM12 colon it was 33.5%.

In the case of `C=C(C)[C@@H]1CC[C@]2(C(=O)N3CCN(C)CC3)CC[C@]3(C)[C@H](CC[C@@H]4[C@@]5(C)C/C(=C/c6ccncc6)C(=O)C(C)(C)[C@@H]5CC[C@]43C)[C@@H]12`, the growth in the experiment on SR leukemia was 9.44% (active); with RPMI-8226 leukemia it was 20.7%; with OVCAR-8 ovarian it was 49.1%; with OVCAR-5 ovarian, 88.8%; in the experiment on OVCAR-4 ovarian, 53%; in the experiment with SK-OV-3 ovarian, 88.8%. Moreover, the growth with IGROV1 ovarian was 74.8%; in the experiment with OVCAR-3 ovarian it was 53.3%; in the experiment with HS 578T breast, 61.8%; in the experiment on NCI/ADR-RES ovarian, 57.9%; with T-47D breast, 48.3%; in the experiment on BT-549 breast it was 66.3%. The growth in the experiment on MDA-MB-435 melanoma was 56.4%; in the experiment with SW-620 colon, 39.6%; with MCF7 breast it was 19%; in the experiment with HCT-116 colon it was 17.6%; in the experiment on HCC-2998 colon it was 62.5%; with KM12 colon, 51.3%.

For the compound `N#Cc1c(NC(=O)NCc2ccccc2)sc2c1CCCCC2`, the growth in the experiment on SR leukemia is 29.5%; in the experiment with RPMI-8226 leukemia it was 14.8%; in the experiment on OVCAR-8 ovarian it was 21.8%; in the experiment on OVCAR-5 ovarian, 43.5%; in the experiment on OVCAR-4 ovarian, 43%; in the experiment on SK-OV-3 ovarian, 25%. For the same compound, the growth in the experiment with IGROV1 ovarian was 27.2%; with OVCAR-3 ovarian it was -17.6% (active); in the experiment on HS 578T breast, 9.89% (active); with NCI/ADR-RES ovarian it was 17.2%; in the experiment with T-47D breast it was 37.8%; with BT-549 breast it was 26.2%. Also, the growth in the experiment with MDA-MB-435 melanoma was -40.5% (active); in the experiment on SW-620 colon, 21.5%; with MCF7 breast, 19.1%; in the experiment with HCT-116 colon, 8.9% (active); in the experiment with HCC-2998 colon, 24.5%; with KM12 colon, 12.6%.

Take `C=C1C(=O)O[C@H]2[C@H]1CC/C(COC(=O)NCC(C)c1ccc(CC(C)C)cc1)=C\CC[C@@]1(C)O[C@@H]21` (stereo partly drawn): the growth in the experiment with SR leukemia was -2.59% (active); in the experiment with RPMI-8226 leukemia, -35.7% (active); with OVCAR-8 ovarian, -51% (active); in the experiment on OVCAR-5 ovarian it was 62.4%; in the experiment with OVCAR-4 ovarian, -43.8% (active); in the experiment with SK-OV-3 ovarian, 100%. For the same compound, the growth is -69.5% (active) in the experiment on IGROV1 ovarian; -85.5% (active) in the experiment on OVCAR-3 ovarian; 16% in the experiment with HS 578T breast; 28.6% in the experiment with NCI/ADR-RES ovarian; -50% (active) with T-47D breast; -42.4% (active) with BT-549 breast. For the same compound, the growth with MDA-MB-435 melanoma was -88.7% (active); in the experiment with SW-620 colon, -58.7% (active); in the experiment with MCF7 breast it was 13.7%; in the experiment with HCT-116 colon it was -83% (active); with HCC-2998 colon it was 59.5%; with KM12 colon it was -3.31% (active).

For `CCCNC(=O)Oc1ccc(/C(=C(\C)c2ccccc2)c2ccc(OCCCN(C)C)cc2)cc1`, the growth in the experiment with SR leukemia is 4.87% (active); with RPMI-8226 leukemia, 63.4%; in the experiment on OVCAR-8 ovarian, 86.6%; with OVCAR-5 ovarian, 80.5%; in the experiment on OVCAR-4 ovarian, 79.7%; with SK-OV-3 ovarian, 71.9%. Also, the growth was 89.5% with IGROV1 ovarian; 83% with OVCAR-3 ovarian; 55.3% in the experiment on HS 578T breast; 77.7% in the experiment with NCI/ADR-RES ovarian; 33.3% in the experiment on T-47D breast; 83% in the experiment on BT-549 breast. For the same compound, the growth with MDA-MB-435 melanoma is 63%; in the experiment on SW-620 colon it was 90%; with MCF7 breast, 21.7%; in the experiment with HCT-116 colon, 54.2%; with HCC-2998 colon, 64.8%; in the experiment with KM12 colon, 67.2%.

For the compound `COc1cc(F)c(/C=C/c2cc(/C=C/c3cc(OC)c(OC)cc3F)on2)cc1OC`, the growth with SR leukemia was 46.9%; in the experiment on RPMI-8226 leukemia, 68.2%; with OVCAR-8 ovarian it was 87.1%; in the experiment on OVCAR-5 ovarian, 97.6%; with OVCAR-4 ovarian, 101%; in the experiment with SK-OV-3 ovarian it was 105%. For the same compound, the growth with IGROV1 ovarian was 79.5%; in the experiment on OVCAR-3 ovarian it was 36.1%; in the experiment with HS 578T breast it was 89.2%; in the experiment on NCI/ADR-RES ovarian, 89.3%; with T-47D breast, 79%; in the experiment on BT-549 breast, 91.4%. Besides, the growth was 7.63% (active) with MDA-MB-435 melanoma; 80.4% in the experiment on SW-620 colon; 70.6% in the experiment with MCF7 breast; 60.3% in the experiment with HCT-116 colon; 91.9% in the experiment on HCC-2998 colon; 54.6% with KM12 colon.

`Cc1ccc(C(=O)/C(=C\c2ccc([N+](=O)[O-])cc2)S(=O)Cc2ccc(Cl)cc2)cc1` (stereo not drawn): the growth in the experiment with SR leukemia is 6.07% (active); in the experiment with RPMI-8226 leukemia, -28.1% (active); with OVCAR-8 ovarian it was 25.6%; in the experiment on OVCAR-5 ovarian it was 45.8%; in the experiment with OVCAR-4 ovarian, 58.9%; in the experiment on SK-OV-3 ovarian it was 106%. For the same compound, the growth with IGROV1 ovarian is 1.23% (active); in the experiment on OVCAR-3 ovarian, 22.4%; in the experiment on HS 578T breast it was 36.9%; with NCI/ADR-RES ovarian it was 30.5%; with T-47D breast it was -19.1% (active); with BT-549 breast it was 62%. Also, the growth is 50.1% in the experiment with MDA-MB-435 melanoma; 7.46% (active) with SW-620 colon; 15.2% in the experiment on MCF7 breast; -50.1% (active) in the experiment on HCT-116 colon; 58.8% in the experiment on HCC-2998 colon; 46.6% with KM12 colon.

As to `N#C/C(=C\c1ccc([N+](=O)[O-])s1)c1nc2cc(Cl)ccc2s1`, the growth in the experiment with SR leukemia was -0.613% (active); with RPMI-8226 leukemia, -13.4% (active); in the experiment with OVCAR-8 ovarian it was 3.27% (active); in the experiment with OVCAR-5 ovarian it was 63.6%; with OVCAR-4 ovarian it was 13.4%; with SK-OV-3 ovarian it was 65.1%. Besides, the growth in the experiment with IGROV1 ovarian is -16.2% (active); with OVCAR-3 ovarian it was 20.9%; with HS 578T breast, 77.6%; in the experiment with NCI/ADR-RES ovarian, -5.71% (active); with T-47D breast it was 58.7%; in the experiment on BT-549 breast it was -6.72% (active). Also, the growth in the experiment on MDA-MB-435 melanoma was 29.6%; with SW-620 colon, 1.39% (active); in the experiment on MCF7 breast, 4.17% (active); in the experiment with HCT-116 colon it was -36.4% (active); in the experiment on HCC-2998 colon, 14.9%; with KM12 colon, 81.4%.

In the case of `CC(Sc1nc2sc3c(c2c(=O)n1-c1ccc(Cl)cc1)CCCC3)C(=O)Nc1nc(-c2ccc(Br)cc2)cs1` (stereo not drawn), the growth in the experiment on SR leukemia was 97.6%; with RPMI-8226 leukemia, 102%; in the experiment with OVCAR-8 ovarian it was 103%; in the experiment with OVCAR-5 ovarian, 93.9%; in the experiment with OVCAR-4 ovarian it was 109%; with SK-OV-3 ovarian it was 96.6%. Moreover, the growth was 96% with IGROV1 ovarian; 114% in the experiment with OVCAR-3 ovarian; 112% in the experiment with HS 578T breast; 95.6% with NCI/ADR-RES ovarian; 98.2% with T-47D breast; 90.3% in the experiment with BT-549 breast. The growth in the experiment on MDA-MB-435 melanoma is 102%; with SW-620 colon, 104%; with MCF7 breast, 91.8%; in the experiment on HCT-116 colon, 93.4%; in the experiment with HCC-2998 colon it was 101%; with KM12 colon, 104%.

For the compound `Cc1ccc(NC(=O)Cc2ccc(/C=C/C(=O)c3ncc[nH]3)cc2)cc1`, the growth in the experiment on SR leukemia was 7.24% (active); with RPMI-8226 leukemia, -11.4% (active); with OVCAR-8 ovarian it was 8.42% (active); in the experiment on OVCAR-5 ovarian, 64.2%; with OVCAR-4 ovarian, 58%; with SK-OV-3 ovarian it was 84.4%. For the same compound, the growth is 57.6% in the experiment with IGROV1 ovarian; 15.3% with OVCAR-3 ovarian; 42.9% with HS 578T breast; 38.3% in the experiment on NCI/ADR-RES ovarian; 38.9% in the experiment on T-47D breast; 48.9% with BT-549 breast. For the same compound, the growth was 28.7% with MDA-MB-435 melanoma; 11.7% in the experiment on SW-620 colon; 14.5% in the experiment with MCF7 breast; 8.97% (active) with HCT-116 colon; 98% with HCC-2998 colon; 11.3% in the experiment with KM12 colon.

Source of the values: PubChem BioAssay (NCI).
